Experimental data published in the supplement of paper PMC10849652.
Of roughly 8,800 targets only a part is listed; those with a hit were picked by preference. About 0.5% of all pairs of compound and target were hits.

Tests used:
Experiment in all cases: log2 fold change, soluble protein after heating vs DMSO (PISA); higher = thermal stabilisation; K562 lysate, 10 uM; active = over 0.2 and 3.5 SD of the protein, either way, in both replicates (recomputed)
nilotinib = compound: Cc1cn(-c2cc(NC(=O)c3ccc(C)c(Nc4nccc(-c5cccnc5)n4)c3)cc(C(F)(F)F)c2)cn1 [nilotinib]
Summary of the method: (§1)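 Pellets of K562 cells were dounce-homogenised in PBS pH 7.4 with 1 mM MgCl2, and the crude extract was held at 1 mg/mL protein for a 30 min treatment with 10 μM compound. Aliquots were heated for 3 min over 48°C-58°C and pooled before NP-40 was added to 0.5% at 4°C. The supernatant from 21,000xg for 90 min was quantified by TMTpro 16plex LC-MS/MS with channel sums equalised. Values are reported from duplicates as log-two fold change in thermal stability relative to solvent controls.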

[1] = compound: Cc1nc(Nc2n[nH]c3c2CN(C(=O)N[C@H](CN(C)C)c2ccccc2)C3(C)C)c2sccc2n1
Summary of the method: as §1

dasatinib = compound: Cc1nc(Nc2ncc(C(=O)Nc3c(C)cccc3Cl)s2)cc(N2CCN(CCO)CC2)n1 [dasatinib]
Summary of the method: as §1

[2] = compound: Cc1ncc(-c2ccnc(Nc3ccc(S(C)(=O)=O)cc3)n2)n1C(C)C
Summary of the method: as §1

[3] = compound: Cn1cc(-c2ccc3c(c2)CCN3C(=O)Cc2cccc(C(F)(F)F)c2)c2c(N)ncnc21
Summary of the method: as §1

quisinostat = compound: Cn1cc(CNCC2CCN(c3ncc(C(=O)NO)cn3)CC2)c2ccccc21 [quisinostat]
Summary of the method: as §1

tipifarnib = compound: Cn1cncc1[C@@](N)(c1ccc(Cl)cc1)c1ccc2c(c1)c(-c1cccc(Cl)c1)cc(=O)n2C [tipifarnib]
Summary of the method: as §1

[4] = compound: NC(=O)Nc1cc(-c2cccc(F)c2)sc1C(=O)N[C@H]1CCCNC1
Summary of the method: as §1

[5] = compound: NC(=O)c1cnc(N[C@@H]2CCCC[C@@H]2N)nc1Nc1cccc(-n2nccn2)c1
Summary of the method: as §1

[6] = compound: NC1(c2ccc(-c3nc4ccn5c(=O)[nH]nc5c4cc3-c3ccccc3)cc2)CCC1
Summary of the method: as §1

[7] = compound: NCC(=O)Nc1ccc(-n2nc(C(F)(F)F)cc2-c2ccc3c(ccc4ccccc43)c2)cc1
Summary of the method: as §1

vorinostat = compound: O=C(CCCCCCC(=O)Nc1ccccc1)NO [vorinostat]
Summary of the method: as §1

silmitasertib = compound: O=C(O)c1ccc2c(c1)nc(Nc1cccc(Cl)c1)c1ccncc12 [silmitasertib]
Summary of the method: as §1

[8] = compound: O=C1NC(=O)C(c2cnc3ccccn23)=C1c1cn2c3c(cc(F)cc13)CN(C(=O)N1CCCCC1)CC2
Summary of the method: as §1

entospletinib = compound: c1cn2cc(-c3ccc4cn[nH]c4c3)nc(Nc3ccc(N4CCOCC4)cc3)c2n1 [entospletinib]
Summary of the method: as §1

Measured: log2 fold change

SYPL1 (UniProt Q16563)
Sequence of UniProt Q16563 (Q16563 whole entry, looked up): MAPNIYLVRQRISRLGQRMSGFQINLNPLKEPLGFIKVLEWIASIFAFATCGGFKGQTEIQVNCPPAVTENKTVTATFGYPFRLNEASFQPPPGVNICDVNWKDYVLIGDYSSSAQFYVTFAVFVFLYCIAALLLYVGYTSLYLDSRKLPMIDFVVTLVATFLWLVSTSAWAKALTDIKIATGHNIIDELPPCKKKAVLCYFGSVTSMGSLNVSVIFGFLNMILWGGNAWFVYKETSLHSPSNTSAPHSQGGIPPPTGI
inactive: nilotinib -0.005 | [1] -0.006 | dasatinib 0.013 | [2] 0.025 | [3] -0.014 | quisinostat -0.075 | tipifarnib 0.034 | [4] -0.002 | [5] -0.013 | [6] -0.044 | [7] -0.003 | vorinostat 0.005 | silmitasertib -0.03 | [8] -0.02 | entospletinib 0.014

SPR (UniProt P35270)
Sequence of UniProt P35270 (P35270 whole entry, looked up): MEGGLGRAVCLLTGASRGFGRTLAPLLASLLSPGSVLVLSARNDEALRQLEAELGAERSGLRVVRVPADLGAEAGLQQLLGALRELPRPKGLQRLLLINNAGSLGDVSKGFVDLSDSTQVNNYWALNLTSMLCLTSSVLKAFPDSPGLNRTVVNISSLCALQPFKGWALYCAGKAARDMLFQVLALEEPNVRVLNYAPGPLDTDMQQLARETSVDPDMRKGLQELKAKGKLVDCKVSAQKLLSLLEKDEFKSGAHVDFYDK
inactive: nilotinib -0.063 | [1] 0.01 | dasatinib 0.201 | [2] 0.012 | [3] 0.075 | quisinostat 0.077 | tipifarnib 0.035 | [4] 0.01 | [5] 0.02 | [6] 0.009 | [7] -0.037 | vorinostat -0.199 | silmitasertib 0.308 | [8] 0.219 | entospletinib 0.003

SLC25A38 (UniProt Q96DW6)
Sequence of UniProt Q96DW6 (Q96DW6 whole entry, looked up): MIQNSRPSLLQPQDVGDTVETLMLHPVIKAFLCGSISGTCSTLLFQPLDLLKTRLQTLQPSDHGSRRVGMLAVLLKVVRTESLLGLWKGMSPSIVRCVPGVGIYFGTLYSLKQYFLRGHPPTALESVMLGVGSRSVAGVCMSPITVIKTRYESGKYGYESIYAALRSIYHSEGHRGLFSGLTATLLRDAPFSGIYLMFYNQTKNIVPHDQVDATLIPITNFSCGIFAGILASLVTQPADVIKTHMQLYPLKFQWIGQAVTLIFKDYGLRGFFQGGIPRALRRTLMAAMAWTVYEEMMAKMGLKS
inactive: nilotinib -0.097 | [1] -0.142 | dasatinib 0.015 | [2] -0.171 | [3] 0.15 | quisinostat -0.068 | tipifarnib -0.061 | [4] -0.019 | [5] -0.138 | [6] 0.06 | [7] -0.093 | vorinostat 0.109 | silmitasertib 0.129 | [8] -0.019 | entospletinib -0.075

SLC20A1 (UniProt Q8WUM9)
Sequence of UniProt Q8WUM9 (Q8WUM9 whole entry, looked up): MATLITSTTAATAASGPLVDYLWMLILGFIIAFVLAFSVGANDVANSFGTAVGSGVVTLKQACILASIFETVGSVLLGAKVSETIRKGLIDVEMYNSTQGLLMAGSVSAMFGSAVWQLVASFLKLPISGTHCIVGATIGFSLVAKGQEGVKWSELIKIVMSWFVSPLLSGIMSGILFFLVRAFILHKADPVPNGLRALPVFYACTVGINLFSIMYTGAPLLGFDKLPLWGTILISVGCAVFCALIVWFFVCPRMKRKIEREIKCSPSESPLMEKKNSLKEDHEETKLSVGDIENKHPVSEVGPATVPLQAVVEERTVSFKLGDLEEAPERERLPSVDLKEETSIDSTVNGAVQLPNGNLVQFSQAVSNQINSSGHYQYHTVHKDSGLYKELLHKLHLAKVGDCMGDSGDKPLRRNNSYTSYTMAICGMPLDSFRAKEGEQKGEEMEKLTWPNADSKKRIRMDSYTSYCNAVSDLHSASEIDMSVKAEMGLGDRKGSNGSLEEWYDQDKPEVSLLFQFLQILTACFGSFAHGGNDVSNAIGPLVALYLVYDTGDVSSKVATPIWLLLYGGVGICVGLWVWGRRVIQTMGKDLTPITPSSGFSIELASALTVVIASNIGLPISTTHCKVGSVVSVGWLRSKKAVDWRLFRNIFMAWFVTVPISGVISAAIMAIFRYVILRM
inactive: nilotinib -0.021 | [1] -0.001 | dasatinib -0.023 | [2] -0.03 | [3] 0.007 | quisinostat -0.048 | tipifarnib -0.007 | [4] -0.034 | [5] 0.05 | [6] -0.099 | [7] 0 | vorinostat 0.062 | silmitasertib -0.05 | [8] 0.021 | entospletinib 0.064

SMC6 (UniProt Q96SB8)
Sequence of UniProt Q96SB8 (Q96SB8 whole entry, looked up): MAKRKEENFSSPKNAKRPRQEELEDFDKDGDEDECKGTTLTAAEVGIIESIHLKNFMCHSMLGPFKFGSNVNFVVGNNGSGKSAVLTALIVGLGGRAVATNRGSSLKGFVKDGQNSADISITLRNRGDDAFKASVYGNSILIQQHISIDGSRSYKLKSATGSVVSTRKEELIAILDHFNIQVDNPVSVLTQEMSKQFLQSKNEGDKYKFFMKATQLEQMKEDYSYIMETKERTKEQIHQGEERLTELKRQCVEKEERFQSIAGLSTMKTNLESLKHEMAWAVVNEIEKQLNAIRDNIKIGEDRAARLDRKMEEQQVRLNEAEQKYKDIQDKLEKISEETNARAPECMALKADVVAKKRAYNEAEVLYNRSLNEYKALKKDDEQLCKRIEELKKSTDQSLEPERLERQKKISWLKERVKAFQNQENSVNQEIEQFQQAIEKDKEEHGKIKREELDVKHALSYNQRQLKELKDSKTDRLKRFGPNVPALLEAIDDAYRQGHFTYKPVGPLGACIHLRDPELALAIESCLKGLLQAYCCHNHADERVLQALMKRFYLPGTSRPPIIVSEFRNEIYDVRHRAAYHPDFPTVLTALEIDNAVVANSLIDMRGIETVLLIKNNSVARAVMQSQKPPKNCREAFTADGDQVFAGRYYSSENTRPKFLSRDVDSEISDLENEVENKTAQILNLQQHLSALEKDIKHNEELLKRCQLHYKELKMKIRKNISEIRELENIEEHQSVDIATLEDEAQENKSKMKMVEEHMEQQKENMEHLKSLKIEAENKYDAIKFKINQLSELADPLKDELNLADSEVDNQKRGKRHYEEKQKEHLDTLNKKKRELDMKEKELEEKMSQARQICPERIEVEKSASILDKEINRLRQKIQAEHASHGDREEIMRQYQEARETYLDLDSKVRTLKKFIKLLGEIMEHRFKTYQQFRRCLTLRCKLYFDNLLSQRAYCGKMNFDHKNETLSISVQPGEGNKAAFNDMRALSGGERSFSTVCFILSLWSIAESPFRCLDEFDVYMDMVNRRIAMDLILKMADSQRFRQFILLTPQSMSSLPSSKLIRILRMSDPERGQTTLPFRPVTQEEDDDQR
active: vorinostat -0.245
inactive: nilotinib 0.006 | [1] 0 | dasatinib -0.021 | [2] -0.019 | [3] 0.012 | quisinostat -0.012 | tipifarnib -0.06 | [4] 0.034 | [5] 0.001 | [6] 0.013 | [7] -0.006 | silmitasertib -0.022 | [8] 0.019 | entospletinib -0.013

SPIRE1 (UniProt Q08AE8)
Sequence of UniProt Q08AE8 (Q08AE8 whole entry, looked up): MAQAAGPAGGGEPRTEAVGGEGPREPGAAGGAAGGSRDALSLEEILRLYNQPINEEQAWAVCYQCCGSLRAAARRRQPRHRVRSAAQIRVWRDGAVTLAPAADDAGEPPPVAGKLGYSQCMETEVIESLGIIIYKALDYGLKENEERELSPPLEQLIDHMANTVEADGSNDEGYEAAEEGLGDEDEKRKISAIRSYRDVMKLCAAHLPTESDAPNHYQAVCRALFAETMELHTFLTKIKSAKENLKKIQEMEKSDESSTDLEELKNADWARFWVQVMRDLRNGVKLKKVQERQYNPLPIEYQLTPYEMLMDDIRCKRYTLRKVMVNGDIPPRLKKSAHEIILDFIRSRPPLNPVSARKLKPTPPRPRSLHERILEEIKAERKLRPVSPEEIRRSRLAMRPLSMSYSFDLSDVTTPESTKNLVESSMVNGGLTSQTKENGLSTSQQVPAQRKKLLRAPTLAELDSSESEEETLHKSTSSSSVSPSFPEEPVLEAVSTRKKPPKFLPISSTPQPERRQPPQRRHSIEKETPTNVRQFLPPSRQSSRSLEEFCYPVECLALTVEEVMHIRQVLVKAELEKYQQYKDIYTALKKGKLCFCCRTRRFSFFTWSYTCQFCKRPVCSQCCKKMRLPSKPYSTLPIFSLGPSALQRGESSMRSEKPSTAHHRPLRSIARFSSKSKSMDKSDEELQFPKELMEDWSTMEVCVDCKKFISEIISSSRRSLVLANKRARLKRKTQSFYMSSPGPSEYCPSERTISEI
inactive: nilotinib 0.064 | [1] 0.011 | dasatinib 0.037 | [2] -0.03 | [3] 0.025 | quisinostat -0.186 | tipifarnib 0.055 | [4] -0.032 | [5] 0.042 | [6] -0.01 | [7] 0.092 | vorinostat 0.15 | silmitasertib -0.02 | [8] -0.129 | entospletinib 0.076

SMAD9 (UniProt O15198)
Sequence of UniProt O15198 (O15198 whole entry, looked up): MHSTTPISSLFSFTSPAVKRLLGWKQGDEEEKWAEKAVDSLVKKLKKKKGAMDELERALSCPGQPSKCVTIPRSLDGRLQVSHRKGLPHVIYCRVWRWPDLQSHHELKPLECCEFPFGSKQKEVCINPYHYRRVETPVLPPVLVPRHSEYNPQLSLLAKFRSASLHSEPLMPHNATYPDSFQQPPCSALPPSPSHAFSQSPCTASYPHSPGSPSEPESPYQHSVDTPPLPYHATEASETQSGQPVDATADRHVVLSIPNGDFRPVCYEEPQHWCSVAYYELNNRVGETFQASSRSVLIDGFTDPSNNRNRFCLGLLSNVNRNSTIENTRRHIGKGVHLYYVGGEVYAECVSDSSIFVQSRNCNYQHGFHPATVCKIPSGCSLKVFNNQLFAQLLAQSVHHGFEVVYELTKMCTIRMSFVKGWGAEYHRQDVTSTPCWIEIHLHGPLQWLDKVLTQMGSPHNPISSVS
active: vorinostat -0.436
inactive: nilotinib 0.066 | [1] 0.054 | dasatinib 0.062 | [2] -0.028 | [3] -0.038 | quisinostat -0.036 | tipifarnib -0.021 | [4] 0.016 | [5] 0.02 | [6] -0.065 | [7] 0.007 | silmitasertib 0.023 | [8] -0.012 | entospletinib 0.017

SLC40A1 (UniProt Q9NP59)
Sequence of UniProt Q9NP59 (Q9NP59 whole entry, looked up): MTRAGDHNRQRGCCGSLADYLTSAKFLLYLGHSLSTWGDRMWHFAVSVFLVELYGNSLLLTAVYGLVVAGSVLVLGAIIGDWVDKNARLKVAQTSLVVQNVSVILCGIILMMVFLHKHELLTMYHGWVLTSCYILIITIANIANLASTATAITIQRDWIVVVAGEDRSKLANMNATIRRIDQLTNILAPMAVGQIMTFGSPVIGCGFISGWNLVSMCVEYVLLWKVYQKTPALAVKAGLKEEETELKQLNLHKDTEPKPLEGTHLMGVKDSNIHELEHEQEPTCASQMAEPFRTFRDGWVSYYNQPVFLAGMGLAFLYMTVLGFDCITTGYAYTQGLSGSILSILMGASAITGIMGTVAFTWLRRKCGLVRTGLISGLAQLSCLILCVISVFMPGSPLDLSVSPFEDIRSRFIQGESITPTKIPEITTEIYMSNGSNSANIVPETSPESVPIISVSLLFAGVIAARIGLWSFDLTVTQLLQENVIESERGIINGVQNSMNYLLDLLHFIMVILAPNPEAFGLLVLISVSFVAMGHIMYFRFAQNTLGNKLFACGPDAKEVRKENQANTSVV
inactive: nilotinib 0.009 | [1] 0.131 | dasatinib -0.077 | [2] 0.015 | [3] -0.02 | quisinostat -0.079 | tipifarnib -0.118 | [4] 0.167 | [5] -0.035 | [6] -0.185 | [7] 0.005 | vorinostat 0.046 | silmitasertib 0 | [8] -0.016 | entospletinib 0.022

SNAP23 (UniProt O00161)
Sequence of UniProt O00161 (O00161 whole entry, looked up): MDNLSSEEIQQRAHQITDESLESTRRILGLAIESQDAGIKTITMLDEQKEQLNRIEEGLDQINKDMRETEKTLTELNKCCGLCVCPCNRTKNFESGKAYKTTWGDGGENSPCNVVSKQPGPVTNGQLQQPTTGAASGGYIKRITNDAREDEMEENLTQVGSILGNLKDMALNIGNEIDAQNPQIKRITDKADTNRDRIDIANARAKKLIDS
inactive: nilotinib 0.001 | [1] 0.015 | dasatinib 0.045 | [2] -0.013 | [3] 0 | quisinostat 0.035 | tipifarnib 0.036 | [4] -0.019 | [5] -0.016 | [6] 0.031 | [7] -0.017 | vorinostat 0.052 | silmitasertib -0.067 | [8] -0.016 | entospletinib 0.004

SPG11 (UniProt Q96JI7)
active: vorinostat -0.399
inactive: nilotinib -0.024 | [1] 0.026 | dasatinib -0.052 | [2] 0.026 | [3] 0.025 | quisinostat -0.048 | tipifarnib -0.007 | [4] -0.017 | [5] 0.05 | [6] -0.046 | [7] -0.001 | silmitasertib 0.062 | [8] 0.04 | entospletinib -0.098
